# Test results taken from PubChem BioAssay (EPA / NIEHS).
# Calls of active or inactive are those of the source. The calls were made as follows: active = hit-call score of the fitted dose curve at least 0.9, where 1 is the maximum; inactive = score below 0.9.
# Target: Hepatocyte nuclear factor 3-beta (Homo sapiens) (UniProt Q9Y261)
# Experiment: ATG_FoxA2_CIS: Attagene CIS-FACTORIAL HepG2 Assay for human Forkhead box A2 (FOXA2) (AID 2282942)
# Details: HepG2 cis-reporter transcription factor activity, 24 h; actives raise or lower the signal
# Description: ATG_CIS is a cell-based, multiplexed-readout assay that uses HepG2, a human liver cell line, with measurements taken at 24 hours after chemical dosing in a 24-well plate.ATG_FoxA2_CIS is one of 52 assay component(s) measured or calculated from the ATG_CIS assay. It is designed to make measurements of mRNA induction, a form of inducible reporter, as detected with fluorescence intensity signals by Reverse transcription polymerase chain reaction (RT-PCR) and Capillary electrophoresis technology.Data from the assay component ATG_FoxA2_CIS was analyzed into 1 assay endpoint. This assay endpoint, ATG_FoxA2_CIS, was analyzed with bidirectional fitting relative to DMSO as the negative control and baseline of activity. Using a type of inducible reporter, measures of mRNA for gain or loss-of-signal activity can be used to understand the reporter gene at the transcription factor-level as they relate to the gene FOXA2. Furthermore, this assay endpoint can be referred to as a primary readout, because this assay has produced multiple assay endpoints where this one serves a reporter gene function. To generalize the intended target to other relatable targets, this assay endpoint is annotated to the dna binding intended target family, where the subfamily is forkhead box protein.
# Human liver HepG2 cells are transiently transfected with multiple reporter transcription units (MRTUs) in 6-well plates using FuGene 6 reagent (Roche; 3 ml FuGene/1 mg DNA). The MRTU constructs are regulated by a cis-regulating element (promoter). […] A major difference between the CIS and TRANS system is that in CIS activities of endogenous TFs are measured, whereas the TRANS assay evaluates changes in activities of exogenous, chimeric NR-Gal4 proteins. […] At the end of 24 hour incubation, total RNA was isolated using TriZol reagent (Invitrogen). The isolated RNA is then reverse-transcribed using oligo(dT) primer and Mo-MLV reverse transcriptase (Invitrogen) with DNAse I (Ambion) treatment for 30 min. The one-tenth of the produced cDNA was amplified by PCR using Taq DNA polymerase (Invitrogen) and two reporter sequence-specific primers. The PCR products were fluorescently labeled by primer extension with 6-arboxyfluorescein (6-FAM) 5'-labeled reporter sequence-specific primer (2 min at 95 C, 20 s at 68 C and 10 min at 72 C) and these products were digested with 5U of HpaI (New England Biolabs) for 2h at 37 C. The fragments were purified using Qiaquick PCR columns (Qiagen), analyzed on an ABI 3130xL genetic analyzer (Applied Biosystems) with peak positions identified by using a set of X-rhodamine (ROX)-labeled MapMarker1000 molecular weight standards (BioVentures). The raw capillary electrophoresis data was processed using Attagraph software (Attagene).
# Sequence of Hepatocyte nuclear factor 3-beta (Homo sapiens) (Q9Y261 whole entry, looked up): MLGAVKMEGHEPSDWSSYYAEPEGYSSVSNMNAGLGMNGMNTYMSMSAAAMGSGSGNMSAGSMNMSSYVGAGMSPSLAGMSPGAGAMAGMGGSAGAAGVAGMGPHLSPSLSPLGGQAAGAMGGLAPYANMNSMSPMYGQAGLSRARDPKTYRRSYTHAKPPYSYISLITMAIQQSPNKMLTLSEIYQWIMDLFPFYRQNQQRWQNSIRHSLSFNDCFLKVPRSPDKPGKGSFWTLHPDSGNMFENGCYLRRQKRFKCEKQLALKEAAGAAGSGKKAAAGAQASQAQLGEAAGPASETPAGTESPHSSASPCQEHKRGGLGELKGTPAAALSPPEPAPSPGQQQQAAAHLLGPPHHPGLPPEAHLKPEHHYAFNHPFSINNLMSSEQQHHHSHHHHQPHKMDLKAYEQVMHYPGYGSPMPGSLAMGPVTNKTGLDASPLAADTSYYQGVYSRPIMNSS
row,SMILES,outcome
1,C=COCCOCCOC=C,inactive
2,CS(=O)(=O)OCCCCOS(C)(=O)=O,inactive
3,O=C(O)CNc1ccccc1,inactive
4,CCCCCCCCCCCCN1CCCCCC1=O,inactive
5,[Cl][Au]([Cl])[Cl],inactive
6,CCC1(c2ccccc2)C(=O)NCNC1=O,inactive
7,CN(C)C(=O)Nc1ccc(Oc2ccc(Cl)cc2)cc1,inactive
8,CCCN(CCC)S(=O)(=O)c1ccc(C(=O)O)cc1,inactive
9,CC(C)CC(C)CC(O)CC(C)C (stereo not given),inactive
10,O=CN1CCOCC1,inactive
11,CCCCCCCCc1ccc(S(=O)(=O)O)cc1,inactive
12,CSc1c(Cl)c(Cl)c(Cl)c(Cl)c1Cl,inactive
13,CCN(CC)C(=O)N(CC)CC,inactive
14,CCCCCCC(CO)CCCC (stereo not given),inactive
15,C=C(C)C(=O)OCCOC1CC2CC1C1C=CCC21 (stereo not given),inactive
16,Nc1ccc2cc(S(=O)(=O)O)cc(O)c2c1N=Nc1ccccc1C(F)(F)F,inactive
17,COC(=O)c1ccc(OC)cc1,inactive
18,CC(=O)O[C@@H]1C[C@@H]2CC[C@@]1(C)C2(C)C,inactive
19,CN1CCOCC1,inactive
20,CCCCCCOCCOCCO,inactive

row,SMILES,outcome
1,C=Cc1ccncc1,inactive
2,CCCC[P+](CCCC)(CCCC)CCCC,inactive
3,CCCC(=O)OCCc1ccccc1,inactive
4,CC(C)NCC(O)COc1ccc(CC(N)=O)cc1 (stereo not given),inactive
5,C[C@H]1O[C@@H](O[C@H]2[C@@H](O)C[C@H](O[C@H]3[C@@H](O)C[C@H](O[C@H]4CC[C@@]5(C)[C@H](CC[C@@H]6[C@@H]5C[C@@H](O)[C@]5(C)[C@@H](C7=CC(=O)OC7)CC[C@]65O)C4)O[C@@H]3C)O[C@@H]2C)C[C@H](O)[C@@H]1O,inactive
6,CCCOC(=O)c1c(Cl)c(Cl)c(Cl)c(Cl)c1C(=O)OCCC,inactive
7,CC(=O)NCCO,inactive
8,ClC(c1ccccc1)(c1ccccc1)c1ccccc1,inactive
9,Nc1ccc(Cl)c([N+](=O)[O-])c1,inactive
10,CCOC(=O)COC(=O)c1cc(Oc2ccc(C(F)(F)F)cc2Cl)ccc1[N+](=O)[O-],inactive
11,Nc1ccccc1[N+](=O)[O-],inactive
12,CN(C)c1ccncc1,inactive
13,CC1(C)C2=CCCC(C)(C)[C@]23CC[C@H]1C3,inactive
14,CC(C)C(OC(=O)c1ccccc1)C(C)(C)COC(=O)c1ccccc1 (stereo not given),inactive
15,C=CC(C)C#N (stereo not given),inactive
16,CCN(CCC#N)c1ccc(N=Nc2ccc([N+](=O)[O-])cc2)cc1,inactive
17,CC(=O)OCCCc1ccccc1,inactive
18,COc1ccc(OC)c(N=Nc2c(O)ccc3ccccc23)c1,inactive
19,CCOC(=O)C(C#N)=C(c1ccccc1)c1ccccc1,inactive
20,COCCOC(=O)c1ccccc1C(=O)OCCOC,inactive
